# Laboratory results taken from PubChem BioAssay AID651704 (Broad Institute, 2012).
# Where “and” joins values, the source holds several entries; their conditions need not be identical. Equal values may be shown once. In all, about 350,000 compounds went through this assay and about 1,600 (0.46%) were called active. What follows is part of a selection rich in actives, with near analogues and random picks from the rest. Unmarked numbers belong to inactive results.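 How the source made its calls: active means every replicate reaching a set inhibition limit, whatever the replicate mean (cut at about 25% in these data); inconclusive means mean inhibition reaches that limit but some replicates miss it; inactive means the rest.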
# Molecular target: Protein AF-9 (Homo sapiens) (UniProt P42568)
# Sequence (P42568 whole entry, looked up): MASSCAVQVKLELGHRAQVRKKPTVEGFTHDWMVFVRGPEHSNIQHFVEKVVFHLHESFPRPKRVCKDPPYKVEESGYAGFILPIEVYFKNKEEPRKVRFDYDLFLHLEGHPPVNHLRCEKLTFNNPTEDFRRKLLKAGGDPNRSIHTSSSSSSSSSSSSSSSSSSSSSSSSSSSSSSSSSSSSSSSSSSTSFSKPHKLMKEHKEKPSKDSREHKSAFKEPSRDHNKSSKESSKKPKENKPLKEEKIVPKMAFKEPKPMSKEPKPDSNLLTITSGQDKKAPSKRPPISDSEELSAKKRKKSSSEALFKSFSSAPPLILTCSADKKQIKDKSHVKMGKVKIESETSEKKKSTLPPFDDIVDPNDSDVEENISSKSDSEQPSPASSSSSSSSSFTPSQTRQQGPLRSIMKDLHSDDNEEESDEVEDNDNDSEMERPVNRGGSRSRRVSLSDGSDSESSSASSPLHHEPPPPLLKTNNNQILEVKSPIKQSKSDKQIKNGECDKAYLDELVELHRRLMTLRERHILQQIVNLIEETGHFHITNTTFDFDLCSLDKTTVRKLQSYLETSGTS
# Test: MLL-AF4/AF9 protein interaction blockers – biochemical, AlphaScreen, biotin-AF4 peptide, FLAG-AF9, single point, primary screen (AID 651704);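 further: 0% = plate neutral control median and 100% = total signal loss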
# Conditions: biotin-AF4 peptide binding to FLAG-AF9, at 10 µM, stronger effect = higher value
row,SMILES,inhibition
1,CN(C)CCNC(=O)c1ccc(-c2cn3c(-c4ccc(Oc5ccccc5)cc4)cnc3cn2)cc1,34.2% (active)
2,CN1C(=O)c2cc(NC(=O)C3CCCC3)ccc2OC[C@@H]2O[C@@H](CC(=O)NCCc3ccncc3)CC[C@@H]21,1.93%
3,O=C(c1ccccc1)c1ccc(C(=O)N2CCN(c3ccccc3)CC2)cc1,-1.66%
4,N#Cc1ccc(-c2ccc(C3[C@@H]4CN(S(=O)(=O)c5ccccc5F)C[C@H]3N4)cc2)cc1 (stereo partly drawn),-2.55% and -2.34%
5,CO[C@H]1CN(C)C(=O)c2ccc(NC(=O)C3CC3)cc2OC[C@@H](C)N(Cc2ccc(F)cc2)C[C@@H]1C,2.37%
6,O=C(NCc1ccccc1)C1CCCN(c2nc3ccsc3c(=O)s2)C1 (stereo not drawn),-3.41%
7,COc1ccccc1S(=O)(=O)N(C)C[C@@H]1Oc2cc(C#CCC3CCCC3)ccc2S(=O)(=O)N([C@H](C)CO)C[C@H]1C,2.17%
8,COc1ccc2c(c1)c(=Cc1ccc(N(C)C)cc1)c1cc(-c3ccccc3)[n+](C)n12,67.9% (active)
9,Nc1ccccc1C(=O)NC1CCCCNC1=O (stereo not drawn),-2.44%
10,O=C(NCCNc1ccccc1[N+](=O)[O-])c1ccccc1F,0.524%
11,COc1ccc2c3c(n(C)c2c1)[C@H](CO)N(C(C)=O)CC31CN(C(=O)c2cnccn2)C1,-3.28%
12,COc1cccc2c1C(=O)c1c(O)c3c(c(O)c1C2=O)CC(O)(C(C)=NNC(=O)c1ccc(Cl)c(Cl)c1)CC3OC1CC(N)C(O)C(C)O1 (stereo not drawn),33.8% (active)
13,O=C(N[C@H]1CC[C@H](CCn2cc(C3(O)CCCC3)nn2)O[C@H]1CO)C1CC1,-0.223%
14,COC(=O)c1c(C)oc(C)c1S(=O)(=O)Nc1ccc(C(C)C)cc1,0.192%
15,C#CCOCCOCCOCCNc1nc(N2CCN(C(=O)[C@H](CO)n3cc([C@@H](N)C(C)C)nn3)CC2)nc(N2CCN(C(=O)[C@H](CCC(=O)O)n3cc([C@@H](N)[C@H](C)CC)nn3)CC2)n1,0.229%
16,COCCNC(=O)C1CCN(C(=O)C2CC(=O)N(c3ccc(C)cc3)C2)CC1 (stereo not drawn),50.4% (active)
17,COc1ccccc1-c1cc(NC(C)=O)c2ncc(-c3ccc(F)cc3)n2c1,-6.86%
18,CC(C)CC(CO)N1CCN(C(=O)c2ccc(Cl)cc2Cl)CCC1=O (stereo not drawn),38.9% (active)
19,COc1ccc(Cn2c(=S)[nH]c3cc(C(=O)NCCCN4CCOCC4)ccc3c2=O)cc1,-9.96%
20,CN(C)CC(=O)N1[C@H](C#N)[C@H](c2ccccc2-c2cccc(C(=O)N(C)C)c2)[C@@H]1CO,-2.16%
21,Cc1cc(=O)n2nc(N3CCCC(C(=O)NCc4cccc(Cl)c4)C3)sc2n1 (stereo not drawn),2.52%
22,COc1ccc2[nH]c3c(C)c4cc[n+](C)cc4c(C)c3c2c1,57.7% (active)

row,SMILES,inhibition
1,COc1ccccc1C(=O)Nc1ccc2c(c1)C(=O)N(C)C[C@@H](OC)[C@@H](C)CN(C)[C@H](C)CO2,-2.27%
2,Oc1c(CN2CCCC2)cc(COCc2ccccc2)c2cccnc12,6.56%
3,Cc1noc(C)c1NC(=O)N(C)C[C@H]1Oc2ccc(N(C)C)cc2CC(=O)N([C@H](C)CO)C[C@H]1C,-0.871%
4,C[C@@H]1CN([C@@H](C)CO)C(=O)c2c(c3ccccc3n2C)-c2ccccc2CO[C@@H]1CN(C)Cc1ccc2c(c1)OCCN2C,30.8% (active)
5,Cc1ccc(S(=O)(=O)Nc2ccc3c(c2)C(=O)N([C@@H](C)CO)C[C@@H](C)[C@@H](CN(C)S(=O)(=O)c2ccc(C)cc2)O3)cc1,-1.03%
6,C[C@H](CO)N1C[C@H](C)[C@H](CN(C)Cc2ccc(C(F)(F)F)cc2)Oc2ccc(N(C)C)cc2CC1=O,15.8%
7,C[C@H](CO)N1C[C@H](C)[C@H](CN(C)Cc2ccc3c(c2)OCO3)OCCCC[C@H](C)Oc2ccc(NC(=O)c3ccccc3)cc2C1=O,4.39%
8,COc1ccc(NS(=O)(=O)c2cc(NC(=O)C3CCCCC3)ccc2N2CCOCC2)cc1,1.75%
9,COc1ccc(N2CCC(CNC(=S)Nc3c(C)cccc3C)C2)cc1 (stereo not drawn),18.6%
10,COCC#Cc1ccc([C@@H]2[C@H]3CN(C(=O)C4CCOCC4)CC(=O)N3[C@H]2CO)cc1,-0.325%
11,Cc1ccccc1S(=O)(=O)N1CC(=O)N2[C@H](CO)[C@@H](c3ccc(C#Cc4ccccc4)cc3)[C@H]2C1,-0.846%
12,O=C1Nc2cc(C(=O)N3CCC(N4CCCCC4)CC3)ccc2S/C1=C\c1ccccc1,32.5% (active)
13,C/C(=N\NS(=O)(=O)c1ccc(Cl)cc1)c1ccc(NC(=O)c2ccco2)cc1,26.4% (active)
14,Cc1noc(C)c1NC(=O)N(C)C[C@@H]1OCCCC[C@H](C)Oc2ccc(NC(=O)NC3CCCCC3)cc2C(=O)N([C@H](C)CO)C[C@H]1C,-0.856%
15,COc1ccc2c3c(n(C)c2c1)[C@H](CO)N(Cc1cccnc1)CC31CCN(Cc2cccnc2)CC1,13.7%
16,CN(C)C(=O)c1cccc(-c2ccc3c(c2)[C@H]2[C@H](CCN2S(=O)(=O)c2cn(C)cn2)[C@@H](CO)N3)c1,-3.61%
17,C[C@@H]1CN([C@H](C)CO)C(=O)c2c(c3ccccc3n2C)-c2ccccc2CO[C@H]1CN(C)Cc1ccc(F)cc1,-2.73%
18,O=C1CC[C@@H]2CC3(C[C@@H]4CCN1[C@H]24)Nc1cc([N+](=O)[O-])ccc1NC3=NC1CCCCC1 (stereo partly drawn),5.39%
19,C[C@@H]1CN([C@H](C)CO)C(=O)c2cc(-c3ccc(F)cc3)cnc2O[C@@H]1CN(C)Cc1ccc(C(=O)O)cc1,-1.88%
20,CO[C@@H]1CN(C)C(=O)c2cc(NS(=O)(=O)c3ccccc3C)ccc2OC[C@@H](C)N(S(C)(=O)=O)C[C@@H]1C,-4%
21,COc1cccc(C#Cc2ccc([C@@H]3[C@H](C#N)N[C@H]3CO)cc2)c1,-2.01%
